Test results reported in PubChem BioAssay (NCATS).
Inconclusive results are not listed. A number with no mark means an inactive call. Active and inactive are the calls of the source. Calls follow the shape of the dose curve; as a rule, active = well fitted cell-killing curve with a large enough effect; inconclusive = small, poorly fitted or top-dose-only effect, or effect the other way; inactive = flat fitted curve, though single readings scatter.

Test system: PA-1
Assay: Primary qHTS to identify gynecologic anti-cancer compounds using libraries of approved drugs and bioactive compounds (AID 1345084); also: nearly all actives have a fitted effect of over 55% in size
Details: Gynecologic cancer cell panel viability, ATPlite luminescence, 48 h; series mostly up to 57.5 µM; activity change, negative = cytotoxicity: at the top concentration
Outline: (§1)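 Cells, 1,000 per well, were allowed to settle for 16 h at 37 C before compound addition. Five concentrations were tested for 48 h, and viability was read by ATPlite luminescence after 15 min at room temperature.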
% is scaled to controls: 0 for no effect and ±100 for the full control effect; potency is read from the fitted curve at half-maximal effect.

Compared with `C=C[C@](C)(O)CC[C@H]1C(C)=CC(=O)[C@H]2C(C)(C)CCC[C@]12C`, `Cn1c(SCC(=O)N2CCC[C@H]2C(=O)Nc2ccccc2-c2ccccc2)nc2ccccc21` is higher in “activity change, negative = cytotoxicity” value: -2.02% for the first, 5.69% for the second.

In the case of `Cn1ncc2cc(-c3cnc(N)c(Cl)c3N3CCC4(CCNC4=O)CC3)ccc21`, the “activity change, negative = cytotoxicity” value is reported as -2.34%.

Test system: SKOV3
Assay: as above
Details: Gynecologic cancer cell panel viability, ATPlite luminescence, 48 h; series mostly up to 57.5 µM; activity change, negative = cytotoxicity: at the top concentration
Outline: as §1

`Cc1cc(-c2nc3cc(F)ccc3s2)ccc1NC(=O)[C@@H](N)CCCCN` was tested, and the Potency was 11.2 µM (active).
With `C1=C/COCc2cc(ccc2OCCN2CCCC2)Nc2nccc(n2)-c2cccc(c2)COC/1` the Potency was 8.91 µM (active).

Compared with `Cc1ccccc1CN1CCn2c1nc1c(c2=O)CN(Cc2ccccc2)CC1`, `Cn1c(SCC(=O)N2CCC[C@H]2C(=O)Nc2ccccc2-c2ccccc2)nc2ccccc21` is higher in “activity change, negative = cytotoxicity” value: 9.56% for the first, 11.6% for the second.

Compared with `COc1ccnc(CS(=O)c2nc3cc(OC(F)F)ccc3[nH]2)c1OC` (configuration not stated), `COc1cc(N(C)CCN(C)C)c(N)cc1Nc1nccc(-c2cn(C)c3ccccc23)n1` is higher in “activity change, negative = cytotoxicity” value: 0.741% for the first, 4.73% for the second.

First: COc1ccc(-c2cnc3c(-c4cccc5ncccc45)cnn3c2)cc1
Second: CCOc1ccc(-n2c(C(C)N(Cc3cccnc3)C(=O)Cc3ccc(F)c(C(F)(F)F)c3)nc3ncccc3c2=O)cc1 (configuration not stated)
The “activity change, negative = cytotoxicity” value of the first is lower: -26.2% for the first, -14.3% for the second.

Going from `CC(C)(C)OC(=O)c1ncn2c1C(C)(C)Nc1ccccc1-2` to `CC(C)(C)c1ccc(C(=O)Nc2cc(Cl)c(Br)cc2C(=O)O)cc1`, the “activity change, negative = cytotoxicity” value rises from 2.2% to 27.7%.

First: CN1CCN(C(=O)CN[C@@H]2C[C@H]2c2ccc(OCc3ccccc3)cc2)CC1
Second: Cc1ccc(N2CCN(CCC3NC(=O)c4ccccc43)CC2)cc1C (configuration not stated)
The “activity change, negative = cytotoxicity” value of the first is higher: 1.49% for the first, 0% for the second.

Going from `O=C(COc1ccc2ccccc2c1Br)Nc1cccnc1` to `O=C(Cc1c(F)cccc1F)Nc1cc(OCc2ccc(Cl)cc2)ccn1`, the “activity change, negative = cytotoxicity” value falls from -2.72% to -7.29%.

First: O=C(Nc1ccc2[nH]c(=O)oc2c1)C(=O)N1CCC(Cc2ccc(F)cc2)CC1
Second: O=C(NCC1CCN(Cc2cccc(Cl)c2)CC1)[C@@H]1CCCN(c2ncnc3c2nc2n3CCCC2)C1
The “activity change, negative = cytotoxicity” value of the first is lower: -6.23% for the first, -1.52% for the second.

Compared with `Cc1ccc(N2CCN(S(=O)(=O)N3CCCCC3)CC2)c(C)c1`, `Cn1ncc2cc(-c3cnc(N)c(Cl)c3N3CCC4(CCNC4=O)CC3)ccc21` is higher in “activity change, negative = cytotoxicity” value: -1.74% for the first, 8.62% for the second.

Going from `Cn1ncnc1[C@@H]1c2n[nH]c(=O)c3cc(F)cc(c23)N[C@H]1c1ccc(F)cc1` to `CCOc1ccc(-n2c([C@@H](C)N(Cc3cccnc3)C(=O)Cc3ccc(OC(F)(F)F)cc3)nc3ncccc3c2=O)cc1`, the “activity change, negative = cytotoxicity” value falls from 0.547% to 0%.

Compared with `C=C(C)C1=C[C@@]2(C)C(=CC1=O)CC[C@@H](O)[C@@H]2C`, `C=C[C@](C)(O)CC[C@H]1C(C)=CC(=O)[C@H]2C(C)(C)CCC[C@]12C` is higher in “activity change, negative = cytotoxicity” value: -2.22% for the first, 0% for the second.

Going from `C=C1/C(=C/C=C2\CCC[C@]3(C)[C@@H]([C@H](C)/C=C/[C@H](O)C4CC4)CC[C@@H]23)C[C@@H](O)C[C@@H]1O` to `C=C1/C(=C/C=C2\CCC[C@@]3(C)C2CCC3[C@H](C)/C=C/[C@@H](O)C2CC2)C[C@@H](O)C[C@@H]1O` (some centres not stated), the “activity change, negative = cytotoxicity” value falls from 16.4% to 0%.

Going from `O=C(NCC1(c2nc(-c3ccccc3)cs2)CCOCC1)c1cccc(-c2noc(C(F)(F)F)n2)c1` to `Cc1noc(-c2ccc(-c3ccc(CC(=O)O)cc3)cc2)c1NC(=O)O[C@H](C)c1ccccc1Cl`, the “activity change, negative = cytotoxicity” value rises from -11% to -10.3%.

First: C/C=C/C=C/c1cc2c(C=O)c(O)c(CC=C(C)C)cc2o1
Second: C=CC1(C)CC(O)C(C(=C)C(=O)OC)C(O)C1C(=C)CO (configuration not stated)
The “activity change, negative = cytotoxicity” value of the first is higher: -17.1% for the first, -22.6% for the second.

Compared with `C=C(C)C(=O)O[C@H]1/C(C=O)=C\CC/C(CO)=C/[C@H]2OC(=O)C(=C)[C@@H]2[C@@H]1OC`, `C=C1C(=O)OC2/C=C(\CO)CC/C=C(\C=O)C(O)C(OC(=O)C(C)CC)C12` (configuration not stated) is higher in “activity change, negative = cytotoxicity” value: -6.93% [at 38.5 µM] for the first, 2.53% [at 38.5 µM] for the second.

Going from `CC(=O)OC/C(=C/C(=O)O)CC[C@@H]1C(C=O)=CC[C@@H]2C(C)(C)CCC[C@@]12C` to `COc1c(C(O)CC(C)C)ccc2c1C(=O)OCc1cc(C)cc(O)c1O2` (configuration not stated), the “activity change, negative = cytotoxicity” value rises from -8.32% [at 38.5 µM] to -3.73% [at 38.5 µM].

For `CN1CCN(c2ccc(-c3cccc(CN4CCOCC4)c3)cc2NC(=O)c2c[nH]c(=O)cc2C(F)(F)F)CC1`, the “activity change, negative = cytotoxicity” value was 4.98% [at 38.5 µM].

Going from `C[C@@H]1CC[C@]2(C(=O)O)CC[C@]3(C)C(=CCC4[C@@]5(C)CC[C@H](O)[C@](C)(C(=O)O)C5CC[C@]43C)C2[C@]1(C)O` (some centres not stated) to `CC(=O)OC1CC(C)C2(CCC3(CC(=O)OC3O)O2)C2(C)CCCC(C)(C)C12` (configuration not stated), the “activity change, negative = cytotoxicity” value rises from 0% [at 25.3 µM] to 11.1% [at 25.3 µM].

Compared with `CC(=O)OC[C@]12[C@H](OC(C)=O)C(=O)[C@@H]3[C@@H](O)[C@@]14O[C@@]3(C)COC(=O)c1cccnc1[C@@H](C)[C@H](C)C(=O)O[C@@H]([C@H](O)[C@@H]2OC(C)=O)[C@]4(C)O`, `COc1ccc(CCO[C@@H]2O[C@H](CO[C@H]3OC[C@](O)(CO)[C@H]3O)[C@@H](OC(=O)/C=C/c3ccc(O)c(O)c3)[C@H](O[C@@H]3O[C@@H](C)[C@H](O)[C@@H](O)[C@H]3O)[C@H]2O)cc1OC` is higher in “activity change, negative = cytotoxicity” value: -13.3% [at 25.3 µM] for the first, 0% [at 25.3 µM] for the second.

`CC(C)C(C)C(O)C1CC23CC(=O)C4(O)C(=C2CCC3C1C)C=CC1(O)CC(O)CCC14C` (configuration not stated) was tested, and the “activity change, negative = cytotoxicity” value was 14.4% [at 25.3 µM].

With `CC(C)NC(=O)N1CC[C@H](N=C2Nc3cc(F)ccc3N(CC(F)F)c3ccc(Cl)cc32)C1` the activity change, negative = cytotoxicity was 18.3% [at 11.6 µM].
